# Results filed as inconclusive are left out. Where a call stands in place of a potency, no number is given. Active and inactive are the calls of the source. The call rests on the fitted dose curve; in most records, active means well fitted curve in the direction sought with a large enough effect; inconclusive means small, poorly fitted or top-dose-only effect, or another doubt; inactive means no such curve, though single readings can be large; an effect the other way counts as inactive or inconclusive.
# Columns and labels:
# [1] = S16 Schwann cell viability assay (CellTiter-Glo assay) (AID 624031);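 further: cellular ATP luminescence as a viability measure; nearly all actives have a fitted effect of over 70% in size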
# In short: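 Untransfected S16 rat Schwann cells; compound 24 h, 37 °C/5% CO2; CellTiter-Glo ATP luminescence. % activity vs no-cell wells and DMSO controls (0%); concentration-effect curves classed by r2, response magnitude, activity.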
# AS120 = experiment: qHTS profiling for inhibitors of Plasmodium falciparum proliferation (AID 504749); further: nearly all actives have a fitted effect of over 60% in size; further: potency means the concentration at half of the fitted maximal effect; conditions: P. falciparum in erythrocytes, SYBR Green DNA, 72 h; series mostly up to 28.7 µM
# In short: (§1)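 Fluorescence of SYBR Green-bound parasite DNA, read at 485/535 nm, served as the growth measure. Infected erythrocytes were cultured with compound 72 h; artemisinin (0.29 uM) and DMSO wells defined the normalization range.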
# ATS189 = experiment: as above; conditions: P. falciparum in erythrocytes, SYBR Green DNA, 72 h; series mostly up to 28.7 µM
# In short: as §1
# CP194 = experiment: as above; conditions: P. falciparum in erythrocytes, SYBR Green DNA, 72 h; series mostly up to 28.7 µM
# In short: as §1
# CP201 = experiment: as above; conditions: P. falciparum in erythrocytes, SYBR Green DNA, 72 h; series mostly up to 28.7 µM
# In short: as §1
# CP215 = experiment: as above; conditions: P. falciparum in erythrocytes, SYBR Green DNA, 72 h; series mostly up to 28.7 µM
# In short: as §1
# CP217 = experiment: as above; conditions: P. falciparum in erythrocytes, SYBR Green DNA, 72 h; series mostly up to 28.7 µM
# In short: as §1
# CP237 = experiment: as above; conditions: P. falciparum in erythrocytes, SYBR Green DNA, 72 h; series mostly up to 28.7 µM
# In short: as §1
# CP252 = experiment: as above; conditions: P. falciparum in erythrocytes, SYBR Green DNA, 72 h; series mostly up to 28.7 µM
# In short: as §1
# CP265 = experiment: as above; conditions: P. falciparum in erythrocytes, SYBR Green DNA, 72 h; series mostly up to 28.7 µM
# In short: as §1
# CP268 = experiment: as above; conditions: P. falciparum in erythrocytes, SYBR Green DNA, 72 h; series mostly up to 28.7 µM
# In short: as §1
# CP291 = experiment: as above; conditions: P. falciparum in erythrocytes, SYBR Green DNA, 72 h; series mostly up to 28.7 µM
# In short: as §1
# CP305 = experiment: as above; conditions: P. falciparum in erythrocytes, SYBR Green DNA, 72 h; series mostly up to 28.7 µM
# In short: as §1
# CP325 = experiment: as above; conditions: P. falciparum in erythrocytes, SYBR Green DNA, 72 h; series mostly up to 28.7 µM
# In short: as §1
# DIV30 = experiment: as above; conditions: P. falciparum in erythrocytes, SYBR Green DNA, 72 h; series mostly up to 28.7 µM
# In short: as §1
# HB3 = experiment: as above; conditions: P. falciparum in erythrocytes, SYBR Green DNA, 72 h; series mostly up to 28.7 µM
# In short: as §1
# PC15 = experiment: as above; conditions: P. falciparum in erythrocytes, SYBR Green DNA, 72 h; series mostly up to 28.7 µM
# In short: as §1
# SC27B = experiment: as above; conditions: P. falciparum in erythrocytes, SYBR Green DNA, 72 h; series mostly up to 28.7 µM
# In short: as §1
# TAB109 = experiment: as above; conditions: P. falciparum in erythrocytes, SYBR Green DNA, 72 h; series mostly up to 28.7 µM
# In short: as §1
# CP203 = experiment: as above; conditions: P. falciparum in erythrocytes, SYBR Green DNA, 72 h; series mostly up to 28.7 µM
# In short: as §1
SMILES,Potency [1],Potency (AS120),Potency (ATS189),Potency (CP194),Potency (CP201),Potency (CP215),Potency (CP217),Potency (CP237),Potency (CP252),Potency (CP265),Potency (CP268),Potency (CP291),Potency (CP305),Potency (CP325),Potency (DIV30),Potency (HB3),Potency (PC15),Potency (SC27B),Potency (TAB109),Potency (CP203)
CO/N=C(/C(=O)N[C@@H]1C(=O)N2C(C(=O)O)=C(CSc3nnnn3C)CS[C@H]12)c1csc(N)n1,inactive,inactive,inactive,inactive,inactive,inactive,inactive,inactive,inactive,inactive,inactive,inactive,inactive,inactive,inactive,inactive,inactive,inactive,inactive,–
CCC(C(=O)C(C)C(O)C(C)CCc1ccc(C)c(O)c1C(=O)O)C1OC(CC)(C2CC[C@@](O)(CC)C(C)O2)CC1C (stereo partly drawn),inactive,0.398 µM (active),1.26 µM (active),0.849 µM (active),1.07 µM (active),0.849 µM (active),1 µM (active),0.562 µM (active),0.794 µM (active),0.891 µM (active),0.849 µM (active),0.478 µM (active),0.675 µM (active),0.953 µM (active),0.601 µM (active),0.631 µM (active),1.41 µM (active),0.447 µM (active),0.891 µM (active),0.849 µM (active)
COc1cc(/C=C2\CCC/C(=C\c3ccc(O)c(OC)c3)C2=O)ccc1O,inactive,8.91 µM (active),–,–,–,15.1 µM (active),11.2 µM (active),14.1 µM (active),–,14.1 µM (active),–,–,–,–,8.49 µM (active),12.6 µM (active),12.6 µM (active),11.2 µM (active),12.6 µM (active),–
OC[C@@H](O)C(O[C@@H]1O[C@@H](CO)[C@H](O)[C@H](O)[C@H]1O)[C@H](O)[C@@H](O)CO (stereo partly drawn),inactive,inactive,inactive,inactive,inactive,inactive,inactive,inactive,inactive,inactive,inactive,inactive,inactive,inactive,inactive,inactive,inactive,inactive,inactive,inactive
COC(=O)C1C2CC3c4[nH]c5cc(OC)ccc5c4CCN3CC2CC(OC)C1OC (stereo not drawn),–,inactive,inactive,inactive,inactive,inactive,inactive,inactive,inactive,inactive,inactive,inactive,inactive,inactive,–,inactive,inactive,inactive,inactive,inactive
CC(=O)O[C@]1(C(C)=O)CCC2C3CCC4=CC(=O)CCC4(C)C3(F)C(O)CC21C (stereo partly drawn),inactive,inactive,inactive,inactive,inactive,inactive,inactive,inactive,inactive,inactive,inactive,inactive,inactive,inactive,inactive,inactive,inactive,inactive,inactive,inactive

# — PubChem BioAssay (NCATS)
